# Data from PubChem BioAssay (Tox21).
# Activity calls are given as the source filed them. Calls come from the whole dose curve.
# Experiment: G protein-coupled receptor (GPCR) small molecule agonists, calcium flux assay: HEK293 wild type cell line counter screen (AID 1920065)
# Conditions: HEK293 WT calcium flux, fluorescence, agonist mode; series mostly up to 57.6 µM; activation: at the top concentration
# Description: U.S. Tox21 Program National Center for Advancing Translational Sciences [NCATS] Division of Preclinical Innovation [DPI] U.S. Environmental Protection Agency [EPA] National Institutes of Environmental Health Sciences [NIEHS] National Toxicology Program [NTP] U.S. Food and Drug Administration [FDA] Assay overview: The increased intracellular calcium release that occurred upon G protein-coupled receptor (GPCR) activation led to the frequent use of calcium flux assays to detect GPCR activation. For the purpose of studying and screening compounds that may activate GPCR, receptor-overexpressing models were typically generated using Hek293 wild-type (WT) cells. In order to eliminate the compounds that may have induced calcium release for non-specific activation, a counter-assay utilizing calcium flux on Hek293 WT cells was performed. The data were formulated in order to serve as a control for any calcium flux detection utilizing Hek293 cells with either GPCR overexpression or gene modification. The procurement of Hek293 WT cells from ATCC. Fluorescence intensity can be utilized to determine the activation of the compound in a calcium flux assay. As a counter control, this cell line was utilized to screen the Tox21 10K compound library.
# Assay Protocol Summary: Hek293 cells were dispensed at 1500cells/4uL/well in 1536-well black wall/clear bottom plates using a multidrop dispenser. After the assay plates were incubated at a 37 C/5% CO2 incubator for 18 hours, 4 uL of Calcium Dye Solution was added to each well. The plates were incubated at 37 C for 1 hour. For agonist mode, 23 nL of compounds dissolved in DMSO, positive control (ATP) or DMSO only was transferred to the assay plate by a pin tool station. The fluorescence intensity in the plates was measured using FDSS 7000EX kinetic plate reader with a filter set of Ex/Em=480/540 for 3 min at 1 sec intervals. Each test compound was measured at 15 concentrations and in triplicates.
# % is set by controls: 0 for no effect and ±100 for the full control effect.
row,SMILES,activation
1,CC1=C2[C@@H]([C@H](C)CC[C@H]2/C=C(\C)C(=O)O)[C@H](O)C1,0.0327% (inactive)
2,CN1C(C)(C)CCCC1(C)C,1.13% [at 26.5 µM] (inactive)
3,Oc1cccc2[nH]ccc12,0.06% [at 26.5 µM] (inactive)
4,CCO[Si](CC)(OCC)OCC,0.441% (inactive)
5,CCCCCc1ccc(Cl)cc1,0.381% (inactive)
6,c1ccc(C[P+](c2ccccc2)(c2ccccc2)c2ccccc2)cc1,4.29% (inactive)
7,CCCCCCCCCCCCCCN(CCO)CCO,0.447% (inactive)
8,COc1ccc(C(C)=O)cc1,-0.968% (inactive)
9,CCc1nnc(NS(=O)(=O)c2ccc(N)cc2)s1,0.412% [at 26.5 µM] (inactive)
10,CCN(CCO)CCCC(C)Nc1ccnc2cc(Cl)ccc12 (stereo not given),-1.14% [at 5.23 µM] (inactive)
11,CCOC(=O)CS,0.105% (inactive)
12,CN(C)CC/C=C1/c2ccccc2COc2ccc(CC(=O)O)cc21,-0.359% [at 26.5 µM] (inactive)
13,CCCCCCCCCCOC(C)=O,0.775% (inactive)
14,CC[N+](C)(CC)CCOC(=O)C(O)(c1ccccc1)C1CCCCC1 (stereo not given),-0.721% [at 26.5 µM] (inactive)
15,CCCCCCCCCCCCCC[n+]1ccccc1,0.207% (inactive)
16,CC(C)(C)C(=O)CC(=O)C(C)(C)C,-0.453% (inactive)
17,COc1cc(C)ccc1O,1.3% (inactive)
18,Cc1cc(Br)ccc1NC(=O)CCl,-2.6% (inactive)
19,CC(C)(C)C(=O)NCCCC(=O)O,-0.0365% [at 26.5 µM] (inactive)
20,O=C1N(c2ccccc2)c2ccccc2C1(Cc1ccncc1)Cc1ccncc1,-1.44% [at 26.5 µM] (inactive)

row,SMILES,activation
1,CC1(C)OC[C@@H](COC(=O)CCc2ccc(OC[C@@H](O)CNCCNC(=O)N3CCOCC3)cc2)O1,0.0514% [at 26.5 µM] (inactive)
2,CCN(CC)c1cccc(C)c1,0.685% (inactive)
3,S=C1NC=NC2N=CNC12 (stereo not given),0.29% (inactive)
4,C=C1CC[C@H]2O[C@]2(C)CC[C@@H]2[C@@H]1CC2(C)C,0.006% (inactive)
5,C=CCSCC1Nc2cc(Cl)c(S(N)(=O)=O)cc2S(=O)(=O)N1 (stereo not given),-0.186% [at 26.5 µM] (inactive)
6,C=CC1CO1 (stereo not given),-0.156% (inactive)
7,CCCCCCCCCCCCN1CCOCC1,0.338% (inactive)
8,CCOC(=O)CCc1ccccc1,-0.556% (inactive)
9,Cc1ccc(C(=O)c2ccccc2)cc1,-2.36% (inactive)
10,O=c1c2ccccc2nnn1CCl,-0.17% (inactive)
11,Cc1cc(S(=O)(=O)O)c(N)cc1Cl,0.807% (inactive)
12,Nc1nc2c(ncn2CCC(CO)CO)c(=O)[nH]1,0.589% [at 26.5 µM] (inactive)
13,C1=CCC(c2ccccc2)CC1 (stereo not given),-1.56% (inactive)
14,NCc1ccco1,-0.245% (inactive)
15,CCOC(=O)/C=C/C(=O)O,0.899% (inactive)
16,CC(C)(C)OC(=O)N1C[C@@H](F)C[C@H]1C(=O)O,-0.317% (inactive)
17,CCCC(C)C=O (stereo not given),-1.13% (inactive)
18,CCCCCCCCCCCCCCC1CO1 (stereo not given),0.54% (inactive)
19,CCCCc1ccc(N)cc1,0.0589% (inactive)
20,O=S1(=O)c2cccc3cccc(c23)N1CCCN1CCN(c2ccc(F)cc2)CC1,-0.0835% [at 26.5 µM] (inactive)
